# Experiments:
# Conditions in all cases: concentration: 1 μM,replicates: in singlicate; n = 1
# HASPIN = system: T1, HASPIN
# T1 construct: gene GSG2
# HCK = system: HCK
# HIPK1 = system: HIPK1
# HIPK2 = system: HIPK2
# HIPK3 = system: HIPK3
# HIPK4 = system: HIPK4
# HPK1 = system: HPK1
# HUNK = system: HUNK
# ICK = system: ICK
# IGF1R = system: IGF1R
# IKK-alpha = system: T2, IKK-alpha
# T2 construct: gene CHUK
# IKK-beta = system: T3, IKK-beta
# T3 construct: gene IKBKB
# IKK-epsilon = system: T4, IKK-epsilon
# T4 construct: gene IKBKE
# INSRR = system: INSRR
# INSR = system: INSR
# IRAK1 = system: IRAK1
# IRAK3 = system: IRAK3
# IRAK4 = system: IRAK4
# ITK = system: ITK
# [1] = system: JAK1(JH1domain-catalytic)
# 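Further: KINOMEscan kinase panel screen.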
SMILES,%Inh (HASPIN) [%],%Inh (HCK) [%],%Inh (HIPK1) [%],%Inh (HIPK2) [%],%Inh (HIPK3) [%],%Inh (HIPK4) [%],%Inh (HPK1) [%],%Inh (HUNK) [%],%Inh (ICK) [%],%Inh (IGF1R) [%],%Inh (IKK-alpha) [%],%Inh (IKK-beta) [%],%Inh (IKK-epsilon) [%],%Inh (INSRR) [%],%Inh (INSR) [%],%Inh (IRAK1) [%],%Inh (IRAK3) [%],%Inh (IRAK4) [%],%Inh (ITK) [%],%Inh [1] [%]
CC(C)c1nc(-c2cccc(NS(=O)(=O)c3ccccc3)c2)c(-c2ccnc(Nc3ccc4c(c3)CN(C)CC4)n2)s1 [GSK1649598],0,99.7,75,58,69,93.6,88,3,36,0,2,15,42,0,35,65,10,16,47,25
NC(=O)Nc1sc(-c2ccc(F)cc2)cc1C(N)=O [GW789449],3,47,40,34,31,2,48,0,15,2,78,100,0,10,37,41,15,12,26,91.4
COc1cc2c(Nc3ccc(NC(=O)c4ccccc4)cc3)ncnc2cc1OCCCN1CCOCC1 [GSK301329],0,0,15,0,3,79,15,0,2,15,0,4,0,0,0,5,26,11,26,0
CC(=O)c1c(-c2ccncc2)[nH]c(-c2ccncc2)c1C [GW493036],85,0,53,0,65,86,11,26,18,0,35,30,2,0,0,85,0,32,13,12
CC(=O)Nc1ccc(-c2cc3ncnc(SCC(=O)O)c3s2)cc1,13,15,96.7,97.5,95.1,95.6,11,0,60,0,0,0,0,10,0,78,52,0,2,0
C[C@@H]1CNc2c(sc3ccc4nc(-c5ccncc5)ccc4c23)C(=O)N1,70,21,37,3,4,0,0,7,0,0,14,0,0,0,0,78,42,0,0,0
CCCC(=O)Nc1n[nH]c2ncccc12 [SB-601436],29,0,20,0,0,0,6,28,7,0,0,0,0,0,0,0,0,0,0,5
Cc1cccc(-c2nc(Nc3ccncc3)c3sccc3n2)n1 [GW869641],44,25,21,13,37,13,16,20,32,8,32,22,0,5,31,18,0,0,12,0
Cl.Nc1n[nH]c2cc(-c3ccccn3)ccc12 [GSK2189892],38,0,2,0,5,0,38,0,0,5,0,0,24,0,0,0,6,0,4,10
Cc1ccc(C(=O)Nc2ccc(Oc3ccc4nc(NC(=O)C5CC5)cn4c3)c(F)c2)c(=O)n1-c1ccccc1,0,96.6,29,0,0,72,56,22,0,0,61,56,0,0,0,0,44,0,57,14
O=C(Nc1ccccc1)c1cccc(Oc2ccc3nccn3n2)c1,15,15,0,0,0,32,0,0,63,0,0,0,91.5,86,0,25,3,21,0,0
O=C(Nc1cccc(C(F)(F)F)c1)c1cccc(Oc2ccc3nccn3n2)c1,0,52,0,8,20,65,0,0,31,20,0,0,0,22,2,25,0,13,21,2
COC(=O)Nc1nc2cc(Oc3ccc(NC(=O)Nc4cc(C(F)(F)F)ccc4Cl)cc3)ccc2[nH]1.Cl [GW697465],13,0,0,0,3,86,63,17,0,0,35,16,0,0,0,23,0,8,12,21
Cc1ccc(Nc2ccnc(Nc3ccc4c(c3)CS(=O)(=O)C4)n2)cc1O.Cl [GW579362],0,90,26,0,28,44,62,8,28,56,62,87,91,22,53,99.1,91,87,38,92.4
CCn1c(-c2nonc2N)nc2cncc(Br)c21 [SB-738004],99.4,3,47,74,74,0,42,27,7,0,12,0,26,0,0,63,0,0,0,18
COc1cc(Nc2nccc(N3CCC(NC(=O)c4cccc(C#N)c4)C3)n2)cc(OC)c1OC (stereo not shown) [GSK1379751],8,0,0,0,3,0,45,0,0,0,19,0,5,0,0,58,70,15,0,0
COc1cccc(CNC(=O)NC2CCN(c3ccnc(Nc4cc(OC)c(OC)c(OC)c4)n3)C2)c1 (stereo not shown) [GSK1379765],11,12,0,34,36,0,38,0,13,0,21,24,36,96.4,0,73,86,27,20,13
CCn1c(-c2nonc2N)nc2cncc(CNC3CCNCC3)c21.Cl [SB-747651],73,0,0,0,48,0,35,0,16,13,39,27,5,0,14,56,0,41,9,15
Nc1nccc(-c2ccc3c(N)n[nH]c3c2)n1 [GSK1034945],90.5,0,0,0,34,34,52,0,0,0,76,53,18,0,0,45,33,23,14,0
C[C@@H]1CCN(C(=O)N2CCCC2)C[C@@H]1N(C)c1ncnc2[nH]ccc12,30,0,25,0,22,2,0,0,13,0,23,19,17,12,0,6,8,0,0,99.6
O=C(Nc1ccc(Oc2ccc3nc(NC(=O)C4CC4)cn3n2)c(F)c1)c1cccn(-c2ccccc2)c1=O,0,71,40,0,0,20,11,6,0,0,0,0,0,0,0,0,0,0,1,8

SMILES,%Inh (HASPIN) [%],%Inh (HCK) [%],%Inh (HIPK1) [%],%Inh (HIPK2) [%],%Inh (HIPK3) [%],%Inh (HIPK4) [%],%Inh (HPK1) [%],%Inh (HUNK) [%],%Inh (ICK) [%],%Inh (IGF1R) [%],%Inh (IKK-alpha) [%],%Inh (IKK-beta) [%],%Inh (IKK-epsilon) [%],%Inh (INSRR) [%],%Inh (INSR) [%],%Inh (IRAK1) [%],%Inh (IRAK3) [%],%Inh (IRAK4) [%],%Inh (ITK) [%],%Inh [1] [%]
Cn1ccc2ncnc(Oc3ccc(NC(=O)Nc4cccc(C(F)(F)F)c4)c(Cl)c3)c21,0,47,26,15,0,17,39,2,0,0,53,19,6,0,16,0,0,0,1,0
O=C(Nc1n[nH]c2cc(-c3ccco3)ccc12)C1CC1 [SB-737447],0,5,39,50,31,6,3,0,66,0,0,0,0,5,2,0,0,0,0,2
COc1cccc(OC)c1C(=O)Nc1cccc(-c2nn3ccccc3c2-c2ccnc(Nc3cccc(F)c3)n2)c1 [GSK361065],0,30,31,0,0,84,2,15,0,7,0,0,4,0,0,0,0,0,93.8,0
NC(=O)c1ccc(-c2cc3ncnc(SCC(=O)O)c3s2)cc1,0,13,94.8,96.1,92,79,2,0,10,0,0,0,0,0,0,70,9,0,0,0
Cc1ccc(CC(=O)N2CCc3cc(-c4cn(C)c5ncnc(N)c45)ccc32)cc1 [GSK2634758],5,0,6,0,13,5,63,1,0,18,1,0,36,12,4,13,0,0,13,6
COC(=O)c1cccc(NC(=O)NC2CCN(c3ccnc(Nc4cc(OC)c(OC)c(OC)c4)n3)C2)c1 (stereo not shown) [GSK1379767],15,5,0,0,6,0,72,0,0,3,0,0,40,0,11,62,79,11,11,9
O=C(Nc1cccc(Oc2ccc3nccn3n2)c1)Nc1cccc(C(F)(F)F)c1,0,27,7,33,1,17,0,22,0,3,34,0,0,15,0,13,23,0,0,27
COc1cc2nccc(Nc3ccc(Oc4ccccc4)cc3)c2cc1OC.Cl [GI261656],29,97.6,0,0,11,0,2,9,0,0,0,0,35,0,0,0,0,0,0,8
Cn1ccc2ncnc(Oc3ccc(NC(=O)Nc4cccc(C(F)(F)F)c4)c(F)c3)c21,1,31,44,0,0,94.3,48,0,0,4,44,0,0,6,2,0,0,0,3,11
Cc1cccc2c(-c3ccncc3)c(-c3ccc(F)cc3)nn12.Cl [GW461487],2,0,0,0,19,0,28,5,0,0,0,0,21,0,0,9,0,0,5,8
C[C@@H](Oc1cc(-n2cnc3ccc(-c4ccncc4)cc32)sc1C(N)=O)c1ccccc1Cl [GSK483724],87,0,33,19,59,69,64,0,45,19,7,13,24,0,0,49,81,17,22,0
CN(c1ccccc1CNc1nc(Nc2ccc3c(c2)CC(=O)N3)ncc1C(F)(F)F)S(C)(=O)=O,0,3,83,80,64,89,76,0,0,88,0,0,35,69,93.5,26,65,27,56,74
Cc1nnc(-c2ccc3occ(-c4ccc(S(C)=O)cc4)c3n2)o1 (stereo not shown),6,0,46,0,0,0,0,0,0,10,0,0,0,0,0,0,0,0,8,8
O=C(NOCC1CC1)c1cc(Br)c(F)c(F)c1Nc1ccc(I)cc1Cl,0,8,20,0,0,0,14,8,0,0,0,0,0,0,0,0,0,0,2,7
CC(C)S(=O)(=O)N1CCN(Cc2ccc3c(c2)nc(NC(=O)c2ccsc2)n3C[C@H](O)c2ccccc2)CC1 [GW635815],17,37,34,20,1,0,39,0,0,29,20,13,52,27,67,90,49,80,97.6,5
Cl.Cl.NC[C@H](CC1CCCCC1)NC(=O)c1ccc(-c2ccnc3[nH]ccc23)s1 [GSK1581428],88,0,98.7,96.1,98.9,94.2,78,0,11,0,31,72,31,100,5,57,13,6,5,56
CN(c1ccc2c(c1)nc(NCc1ccc(F)cc1)n2C)c1ccnc(Nc2ccc(CS(C)(=O)=O)cc2)n1.Cl [GW813244],28,47,53,25,47,79,60,5,7,13,15,0,0,15,27,49,1,0,0,38
COc1cc2ncn(-c3cc(OCC4CCCCC4)c(C(N)=O)s3)c2cc1OC [GSK204559],0,0,9,0,0,68,39,0,0,5,0,2,0,0,14,0,12,9,13,0
FC(F)(F)c1cc(Br)cc(Nc2nccc(-c3cnn4ncccc34)n2)c1 [GW810578],0,12,99.1,99.4,97.9,76,13,0,97.8,0,13,9,0,11,8,92,58,0,0,3
CCOC(=O)N1CCC(n2cnc(-c3ccc(F)cc3)c2-c2ccnc(N)n2)CC1 [SB-219952],0,0,37,17,15,0,5,0,70,0,0,0,0,0,0,10,19,11,0,0

# — paper PMC5540273 (PLoS ONE, 2017)
